Data on seven compounds can be found in PubChem BioAssay (NCI).

Some test systems named below: NCI-H23 lung; NCI-H226 lung; NCI-H322M lung; HOP-62 NSCLC; NCI-H460 lung; HOP-92 NSCLC; NCI-H522 lung; A549/ATCC NSCLC; 786-0 renal; COLO 205 colon; DU-145 prostate; K-562 leukemia; MALME-3M melanoma; MDA-MB-231 breast; RXF 393 renal; SF-268 CNS; SF-295 CNS; SF-539 CNS; UACC-257 melanoma; M14 melanoma.
Test in all cases: NCI-60 one-dose screen, 48 h (100 = growth as untreated, 0 = no growth, -100 = all killed)
Holding throughout (details): 10 µM unless noted

About 83,000 compounds went through this panel and 20% of them were active in at least one assay; those are over-represented in the sample as a whole.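 Each cell line was grown in a 96-well plate and treated with one concentration of compound for 48 hours. Values below 10 were considered active.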 Unmarked numbers belong to inactive results. Activity calls are given as the source filed them.

Take `CCOC(=O)N1CCN(S(=O)(=O)c2oc(-c3ccc(Cl)cc3)nc2C#N)CC1`: the growth is 75.9% in the test with NCI-H23 lung; 93.4% with NCI-H226 lung; 99.3% with NCI-H322M lung; 96% in the test on HOP-62 NSCLC; 103% in the test on NCI-H460 lung; 97.6% in the test with HOP-92 NSCLC. The growth is -6.61% (active) in the test on NCI-H522 lung; 96.8% in the test with A549/ATCC NSCLC; 92.7% in the test with 786-0 renal; 47% in the test with COLO 205 colon; 103% in the test with DU-145 prostate; 9.23% (active) in the test on K-562 leukemia. The growth with MALME-3M melanoma was 79.8%; in the test on MDA-MB-231 breast, 93.4%; in the test on RXF 393 renal it was 83.8%; with SF-268 CNS, 109%; with SF-295 CNS, 102%; with SF-539 CNS it was 89%. The results for the growth with UACC-257 melanoma and in the test with M14 melanoma were 84.1% and 75.4%, respectively.
For `COc1ccc(C(C)=O)cc1S(N)(=O)=O`, the growth in the test on NCI-H23 lung was 98.2%; in the test with NCI-H226 lung, 101%; with NCI-H322M lung, 97.1%; with HOP-62 NSCLC it was 112%; with NCI-H460 lung, 104%; in the test with HOP-92 NSCLC it was 92%. Also, the growth is 75.6% in the test on NCI-H522 lung; 88% with A549/ATCC NSCLC; 89.4% with 786-0 renal; 115% in the test on COLO 205 colon; 106% in the test on DU-145 prostate; 104% in the test with K-562 leukemia. Moreover, the growth in the test on MALME-3M melanoma is 99.3%; with MDA-MB-231 breast it was 103%; with RXF 393 renal, 102%; in the test with SF-268 CNS, 101%; with SF-295 CNS it was 94.6%; in the test on SF-539 CNS, 104%. The growth was 91.9% in the test with UACC-257 melanoma and 95% in the test on M14 melanoma.
For the compound `O=C(Cn1cc(CN2C(=O)c3ccccc3S2(=O)=O)nn1)Nc1cccc(Cl)c1`, the growth with NCI-H23 lung was 97.1%; in the test with NCI-H226 lung it was 117%; with NCI-H322M lung, 99%; in the test on HOP-62 NSCLC, 125%; with NCI-H460 lung, 111%; in the test with HOP-92 NSCLC it was 105%. Also, the growth in the test with NCI-H522 lung is 93.9%; in the test with A549/ATCC NSCLC it was 111%; in the test on 786-0 renal, 115%; in the test with COLO 205 colon, 114%; with DU-145 prostate, 109%; in the test on K-562 leukemia, 103%. The growth is 99.6% with MALME-3M melanoma; 115% in the test with MDA-MB-231 breast; 106% with RXF 393 renal; 99.4% with SF-268 CNS; 115% with SF-295 CNS; 110% in the test with SF-539 CNS. Moreover, the growth in the test on UACC-257 melanoma is 113%; with M14 melanoma, 100%.
With `Nc1c(C(=O)Nc2ccncc2)sc2nc3c(cc12)CCCCC3`, the growth with NCI-H23 lung was 61.8%; with NCI-H226 lung, 72.3%; in the test on NCI-H322M lung, 99.9%; in the test on HOP-62 NSCLC, 81.8%; in the test on NCI-H460 lung it was 81.6%; in the test with HOP-92 NSCLC, 73%. The growth in the test with NCI-H522 lung was 73.9%; with A549/ATCC NSCLC, 89.5%; in the test with 786-0 renal, 79.1%; in the test on COLO 205 colon, 86.5%; with DU-145 prostate, 89.2%; in the test on K-562 leukemia it was 51.8%. The growth in the test on MALME-3M melanoma was 90.6%; in the test with MDA-MB-231 breast, 90.9%; in the test with RXF 393 renal, 84.2%; with SF-268 CNS, 99.5%; with SF-295 CNS it was 71.5%; in the test with SF-539 CNS it was 73.2%. Also, the growth with UACC-257 melanoma is 76%; with M14 melanoma it was 91.9%.
For `N#C/C(=C\c1ccc(-c2ccc(Cl)cc2)o1)c1ccc(Cl)cc1`, the growth is 63.2% in the test with NCI-H23 lung; 30% with NCI-H226 lung; 69.2% in the test on NCI-H322M lung; 46.8% with HOP-62 NSCLC; 10.3% in the test on NCI-H460 lung; 5.34% (active) in the test on HOP-92 NSCLC. In addition, the growth was 81% with NCI-H522 lung; 35.4% in the test with A549/ATCC NSCLC; -0.442% (active) with 786-0 renal; 77.1% in the test on COLO 205 colon; 82.1% in the test on DU-145 prostate; 82.4% in the test on K-562 leukemia. Moreover, the growth in the test with MALME-3M melanoma is 62.9%; in the test with MDA-MB-231 breast, 32.6%; with RXF 393 renal it was 62.8%; in the test with SF-268 CNS, 81.2%; in the test on SF-295 CNS, 51.9%; in the test on SF-539 CNS, 56.9%. Moreover, in the test with UACC-257 melanoma, the growth is 100%.
Take `COc1ccc(Nc2ncc(C(N)=O)c(NCCCNC(=O)C3CCC3)n2)cc1`: the growth was 76.9% in the test with NCI-H23 lung; 62.7% in the test on NCI-H226 lung; 79% in the test on NCI-H322M lung; 35.9% in the test with HOP-62 NSCLC; 68.6% in the test on NCI-H460 lung; 60.6% with HOP-92 NSCLC. Moreover, the growth was 77.1% with NCI-H522 lung; 83.1% in the test on A549/ATCC NSCLC; 74.1% with 786-0 renal; 3.6% (active) with COLO 205 colon; 77.3% in the test with DU-145 prostate; 39.5% with K-562 leukemia. For the same compound, the growth in the test with MALME-3M melanoma is 95.2%; in the test on MDA-MB-231 breast, 26.5%; in the test with RXF 393 renal, 17%; in the test on SF-268 CNS it was 80.9%; in the test with SF-295 CNS, 75.7%; in the test on SF-539 CNS, 14.3%. Besides, the growth in the test with UACC-257 melanoma is 112%; with M14 melanoma, 67.7%.
As for `O=C1OCC2=C1C(c1cccc(C(F)(F)F)c1)c1cc3c(cc1N2CCO)OCO3` (stereo not drawn), the growth in the test on NCI-H23 lung was 29.5%; in the test with NCI-H226 lung, 66%; in the test on NCI-H322M lung it was 42.4%; in the test with HOP-62 NSCLC it was 33%; in the test on NCI-H460 lung, 13%; in the test with HOP-92 NSCLC, 51.4%. For the same compound, the growth is 16.1% with NCI-H522 lung; 28.9% in the test with A549/ATCC NSCLC; 28.5% with 786-0 renal; -2.39% (active) in the test with COLO 205 colon; 10.7% with DU-145 prostate; 9.02% (active) with K-562 leukemia. Further, the growth is 63.9% with MALME-3M melanoma; 44% in the test on MDA-MB-231 breast; 1.92% (active) in the test with RXF 393 renal; 47.6% in the test with SF-268 CNS; -2.78% (active) in the test on SF-295 CNS; -3.02% (active) with SF-539 CNS. Besides, in the test with UACC-257 melanoma, the growth was 74.2%.
